Screens (PubChem)
Hsp70 act – Hsp70 transcriptional activators, primary screen, cell-based, HeLa, Hsp70 promoter luciferase, luminescence, 10 µM; activation, % at 10 µM; HeLa Hsp70 promoter luciferase reporter; scaled: vehicle 0, proteasome-inhibitor control 100%; AID 1203, 2008; hit rate 0.04% among 200,000;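 active means activation above the mean across all tested compounds plus 3 SD, cutoff set per campaign, cut at about 5.5% in these data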;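 further: 100% = MG132 at 30 µM as the positive control and 0% = DMSO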
FXN GAA850 act – FXN promoter activators, primary screen, cell-based, luciferase luminescence, HEK293 lucGAA850; HEK293 lucGAA850 FXN promoter luciferase reporter, 24 h; percent of 10 µM SAHA response; activation, % at 6 µM; hit rate 0.56% among 360,000; AID 540364, 2011;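 active means activation above the average of all compounds screened plus 3 SD, cutoff fixed separately per campaign, cut at about 7.5% in these data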;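 further: 0% = DMSO wells and 100% = 10 µM SAHA wells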
HIF activator – HIF pathway transcriptional activators, primary screen, cell-based, U2OS HRE-luciferase, luminescence; hit rate 0.32% among 300,000; activation, % at 7.5 µM (by protocol); AID 1910, 2009; U2OS HRE-luciferase reporter; normalized: DMSO 0%, desferrioxamine 100%;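 active means mean activation of at least 10% of the iron chelator positive control signal, with at least half of replicates also reaching 10%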
SMARCA2 act – SMARCA2 (BRM) function activators, primary screen, cell-based, luminescence, high throughput; hit rate 1% among 370,000; AID 652017, 2013; MG213 cells, MMTV-luciferase reporter, dexamethasone, overnight; activation, % at 9.1 µM; in the data active means activation above about 7.8%;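 further: 0% = vehicle wells and 100% = reference activator wells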
GalR3 antag – GalR3 antagonists in HEK293 cells, primary screen, cell-based, fluorescence readout | HEK293 GalR3-CNG cAMP membrane potential fluorescence; galR3 body fused to GalR1 C-terminus | inhibition, % at 3 µM | hit rate 0.44% among 360,000;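 active means inhibition above the screen-wide average plus 3 SD, cut at about 13% in these data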;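 further: forskolin and galanin both at EC90 stimulate the cells; cAMP rise reported by CNG channel membrane potential dye signal; 0% = forskolin plus galanin with DMSO and 100% = forskolin alone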
Target sequence (O60755 1-299 limits assumed): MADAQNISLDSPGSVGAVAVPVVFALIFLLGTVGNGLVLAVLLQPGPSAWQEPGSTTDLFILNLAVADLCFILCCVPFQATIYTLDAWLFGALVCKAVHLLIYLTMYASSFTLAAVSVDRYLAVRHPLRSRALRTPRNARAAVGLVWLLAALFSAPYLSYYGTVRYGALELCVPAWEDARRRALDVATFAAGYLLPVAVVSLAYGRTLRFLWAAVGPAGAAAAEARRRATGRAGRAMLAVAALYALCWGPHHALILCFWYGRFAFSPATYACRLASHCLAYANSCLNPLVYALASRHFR
SMARCA2 act conf – SMARCA2 (BRM) function activators, confirmation, cell-based, luminescence, triplicate; shares compounds with SMARCA2 act; MG213 cells, MMTV-luciferase with dexamethasone, overnight; MG213 cells expressing E1A, Rb sequestered; DMSO wells 0%, reference activator 100%; activation, % at 9.1 µM; hit rate 30% among 3,500;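 active means activation above its plate's cutoff, the mean activation of tested wells plus 3 SD, cut at about 7.9% in these data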
VP16 Luc act – GAL4-VP16 luciferase reporter activation, counter-screen for SMARCA2 (BRM) activator project, cell-based, pG5luc, luminescence, high throughput; activation, % at 9.1 µM; shares compounds with SMARCA2 act; AID 686939, 2013; HEK293 GAL4-VP16 pG5luc reporter; scaled: DMSO wells 0%, SAHA wells 100%; hit rate 41% among 3,500;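 active means activation above the solvent-only control well mean plus 3 SD, averaged across control plates, cut at about 5.2% in these data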
The depositor's hits bear a star; nt = not tested or not shown. Compounds with a hit are over-represented: about 2.2% of the library has one in this group of screens.

SMILES	Hsp70 act	FXN GAA850 act	HIF activator	SMARCA2 act	GalR3 antag	SMARCA2 act conf	VP16 Luc act
COc1ccc(CNC(=O)COC(=O)c2cccn2C)cc1	nt	2	nt	1	-3	nt	nt
CC(=O)Nc1nnc(Cc2ccccc2)s1	-1	1	0	13*	2	2	1
O=C1ON(Cc2ccccc2)C(c2ccccc2)N1c1ccccc1 (stereo not given)	nt	-1	nt	11*	-5	-2	0
O=C(NCCc1ccccc1)OCc1cn(Cc2cccc(Cl)c2)nn1	nt	nt	nt	0	nt	nt	nt
COc1ccc(C(=O)Nc2ccc3c(c2)OCCO3)cc1	0	-3	nt	8.0*	-5	5	10.0*
COc1ccc(C(=O)N2C(=S)NC(=O)/C2=C\c2ccc(C)cc2)cc1	0	4	0	13*	-5	-2	2
O=c1[nH]c2ccc(S(=O)(=O)Nc3ccc(-c4nnc5n4CCCCC5)cc3)cc2o1	0	0	0	12*	3	-2	1
CCOC(=O)C(=CNCC(=O)O)C(=O)OCC	0	0	0	11*	-9	-2	0
COc1ccc(OC)c2sc(N(CCCN(C)C)C(=O)CCS(=O)(=O)c3ccccc3)nc12	nt	31*	-1	9.9*	-9	-15	-1
O=C(NCCN1CCC(Cc2ccccc2)CC1)C1CCCN(S(=O)(=O)c2ccc(Cl)s2)C1 (stereo not given)	nt	nt	nt	-5	nt	nt	nt
COc1ccc(-c2noc(C3CCCN(C(=O)Nc4cc(C)cc(C)c4)C3)n2)cc1 (stereo not given)	nt	nt	nt	10*	nt	1	9.7*
CCOC(=O)c1c(C)nc(C)c(C(=O)OCC)c1-c1ccccc1	0	1	0	nt	nt	nt	nt
NC(=O)CN1CCN(CCN2C(=O)c3cccc4cccc(c34)C2=O)CC1	nt	1	0	1	-5	nt	nt
CS(=O)(=O)N1CCC[C@]2(CC[C@H](CCC#N)O2)C1	nt	nt	nt	1	nt	nt	nt
CCN(CC)C(=O)CC[C@H]1CC[C@]2(CCCN(C(=O)c3ccco3)C2)O1	nt	nt	nt	-3	nt	nt	nt
C/C(=N\NC(=S)NCc1ccccc1)c1ccc(Cl)s1	0	1	0	-3	-1	nt	nt
O=C(COC(=O)/C=C/c1c(F)cccc1Cl)NCC1CCCO1 (stereo not given)	nt	2	nt	-1	-4	nt	nt
O=c1cc(-c2ccccc2F)oc2ccccc12	0	7	4	13*	-6	6	7.7*
COc1ccc(-c2nc3c(s2)CN(S(C)(=O)=O)CC3)cc1OC	nt	3	2	6	1	nt	nt
O=C(OCc1cn(Cc2cccc(C(F)(F)F)c2)nn1)N1CCOCC1	nt	nt	nt	-2	nt	nt	nt
OC(c1ccccc1)(c1ccccc1)C1CCN(CCCNc2cccc(OC(F)(F)F)c2)CC1	nt	nt	nt	-9	nt	nt	nt
COc1ccc2oc3cc(NCCN(C)C)ccc3c(=O)c2c1	nt	nt	nt	21*	-9	38*	13*
Cc1ncc([N+](=O)[O-])n1Cc1ccccc1	0	0	0	-1	2	nt	nt
COC(=O)CC#C[C@H](C)[C@@H](NS(=O)(=O)c1ccc([N+](=O)[O-])cc1)C(C)(C)C	nt	nt	nt	-5	-4	nt	nt
COc1cc(-n2c(N)c(C(=O)NCc3ccco3)c3nc4ccccc4nc32)cc(OC)c1OC	0	1	0	2	-7	nt	nt
SMILES	Hsp70 act	FXN GAA850 act	HIF activator	SMARCA2 act	GalR3 antag	SMARCA2 act conf	VP16 Luc act
O=C(NCCCN1CCCC1)c1ccc(CS(=O)(=O)c2ccc(Br)cc2)o1	0	-1	0	9.5*	4	-1	1
C/C(=N\NC(=O)c1ccc(O)cc1O)c1cccnc1	nt	1	0	10*	2	3	3
CCOC(=O)N1CCN(C(=O)c2ccc(Cn3c(=S)[nH]c4cc5c(cc4c3=O)OCO5)cc2)CC1	0	-9	0	0	4	nt	nt
O=C(Nc1ccccc1F)N1CCc2ccccc2C1	nt	3	4	10*	-3	2	8.0*
Clc1ccc(OCCSc2ncccn2)cc1	0	5	5	8.0*	-5	7	5.5*
COc1ccc(C2C(C(=O)Nc3ccc(F)cc3F)CCC(=O)N2c2ccc(OC)cc2)cc1 (stereo not given)	nt	nt	nt	3	nt	nt	nt
C=CS(=O)(=O)c1c2cc(OC)ccc2nc2ccc(OC)cc12	nt	-1	nt	15*	-5	-9	13*
C(#Cc1ccccc1)Cn1nnc2ccccc21	0	1	2	-1	1	nt	nt
COc1ccc(-n2c(SCc3nc4ccccc4[nH]3)nc3ccccc3c2=O)cc1	nt	nt	nt	-5	nt	nt	nt
Cc1nc2ccc(-c3nc4ccccc4o3)cc2[nH]1	0	7	1	9.0*	2	7	13*
O=C(NC1CCCCCC1)C1CCN(S(=O)(=O)N2CCC3(CC2)OCCO3)CC1	0	1	0	9.9*	-1	-2	2
Cc1cccc(C(=O)Nc2nc3ncccn3c2-c2ccc(F)c(F)c2)c1	nt	nt	nt	-2	nt	nt	nt
O=C(c1cccs1)N1CC[C@H]2[C@H](CCCN2Cc2ccc(F)cc2)C1	nt	nt	nt	1	nt	nt	nt
O=C(OC12CCCN(C1)/C(=C/c1ccc(Cl)cc1)C2)C1CCCC1 (stereo not given)	nt	nt	nt	0	nt	nt	nt
CN1CCN(S(=O)(=O)c2ccc(NC(=O)c3ccc(Br)o3)cc2)CC1	0	1	0	8.2*	-2	4	1
COC(=O)C(Cc1ccc(O)cc1)N1Cc2ccccc2C1=O (stereo not given)	nt	7	2	9.1*	-7	6	9.3*
S=C(Nc1ccccc1)OC1CCC12CCC(c1ccccc1)CC2 (stereo not given)	nt	nt	nt	-2	nt	nt	nt
O=C(CCC(=O)c1cccs1)NC(c1ccccc1)c1ccccc1	0	0	1	9.0*	-5	-1	0
CCS(=O)(=O)N1CCc2nc(-c3ccccc3)sc2C1	nt	5	-16	8.1*	-7	8	11*
Cc1cc(N2CCN(C(=O)OC(C)(C)C)C[C@H]2C)ccc1N1CCS(=O)(=O)CC1	nt	nt	nt	-2	-7	nt	nt
